Measured values taken from PubChem BioAssay AID1014 (NMMLSC, 2008).
Active and inactive are the calls of the source. No stated cut-off is given here; in the data, active means inhibition of mean fluorescence above about 33%; inactive means the rest.

Assay: blockers of bacterial quorum-sensing reporter fluorescence – flow cytometry, SAR analogs, SAR follow-up (AID 1014);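 further: Staphylococcus aureus RN6390 with RNAIII-GFP reporter stimulated by AIP; bacteria incubated with compound for 3 hours at 37 °C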
Conditions: at 20 µM, stronger effect = higher value; inhibition of percent positive cells: measured here: percent reporter-positive cells

O=C(NC1CCCC1)C(c1cc2c(cc1[N+](=O)[O-])OCO2)N1CCN(c2ccccc2)CC1 (stereo unspecified)
inhibition of mean fluorescence: -13.2% (inactive)
inhibition of percent positive cells: -1.6%

N#Cc1c(NC(=O)CCN2C(=O)c3ccccc3C2=O)oc(-c2ccccc2)c1-c1ccccc1
inhibition of mean fluorescence: 19.7% (inactive)
inhibition of percent positive cells: -0.3%

CCOc1ccc(Nc2nc3c(S(=O)(=O)c4ccc(C(C)C)cc4)nnn3c3ccccc23)cc1
inhibition of mean fluorescence: -3.7% (inactive)
inhibition of percent positive cells: -0.1%

CC(=O)c1cc2c(cc1NC(=O)CN1CCOCC1)OCO2
inhibition of mean fluorescence: -26.1% (inactive)
inhibition of percent positive cells: -1%

CC1CCCN(C(C(=O)Nc2ccc3c(c2)OCO3)c2ccccc2)C1 (stereo unspecified)
inhibition of mean fluorescence: 81.5% (active)
inhibition of percent positive cells: 81.9%

CCc1ccc(Nc2nc3c(S(=O)(=O)c4ccc(C(C)(C)C)cc4)nnn3c3ccccc23)cc1
inhibition of mean fluorescence: 3.7% (inactive)
inhibition of percent positive cells: -0.1%

O=C(NCCN1CCN(c2ccccc2F)CC1)c1ccc2c(Cl)c3c(nc2c1)CCCC3
inhibition of mean fluorescence: 4.8% (inactive)
inhibition of percent positive cells: -0.2%

Cc1cc(Nc2ccccc2C(=O)O)n2ncnc2n1
inhibition of mean fluorescence: -29.1% (inactive)
inhibition of percent positive cells: -0.3%

Cc1ccc(C)c(Nc2c(F)c(F)c(F)c(F)c2C(=O)O)c1
inhibition of mean fluorescence: 2.3% (inactive)
inhibition of percent positive cells: -1.9%

COc1ccc(Nc2nc3c(S(=O)(=O)c4ccc(C(C)C)cc4)nnn3c3ccccc23)cc1
inhibition of mean fluorescence: -10.2% (inactive)
inhibition of percent positive cells: 0.3%

COc1ccc(S(=O)(=O)c2n[nH]n3c2nc(=O)c2ccccc23)cc1
inhibition of mean fluorescence: 34.1% (active)
inhibition of percent positive cells: -1.8%

NC1=NC(=O)CC(C(=O)Nc2cccc3ccccc23)S1 (stereo unspecified)
inhibition of mean fluorescence: 20.2% (inactive)
inhibition of percent positive cells: 1.5%

O=C(NC1CCCCC1)C(c1cc2c(cc1[N+](=O)[O-])OCO2)N1CCN(c2ccccc2)CC1 (stereo unspecified)
inhibition of mean fluorescence: -34.9% (inactive)
inhibition of percent positive cells: 0.3%
